Compound activity (PubChem)
Rows were chosen to be rich in hits. Some 4.7% of all compounds tested hit in one or more screens of this group.
D1 potentiator: enhances dopamine response at the human D1 receptor | HEK293 TREx D1 cells, calcium flux, dopamine EC20 potentiation | potentiation, % at 10 µM | 360,000 tested, 0.036% active | AID 504651; in the data active means potentiation above about 30%
Target sequence (P21728 whole entry, looked up): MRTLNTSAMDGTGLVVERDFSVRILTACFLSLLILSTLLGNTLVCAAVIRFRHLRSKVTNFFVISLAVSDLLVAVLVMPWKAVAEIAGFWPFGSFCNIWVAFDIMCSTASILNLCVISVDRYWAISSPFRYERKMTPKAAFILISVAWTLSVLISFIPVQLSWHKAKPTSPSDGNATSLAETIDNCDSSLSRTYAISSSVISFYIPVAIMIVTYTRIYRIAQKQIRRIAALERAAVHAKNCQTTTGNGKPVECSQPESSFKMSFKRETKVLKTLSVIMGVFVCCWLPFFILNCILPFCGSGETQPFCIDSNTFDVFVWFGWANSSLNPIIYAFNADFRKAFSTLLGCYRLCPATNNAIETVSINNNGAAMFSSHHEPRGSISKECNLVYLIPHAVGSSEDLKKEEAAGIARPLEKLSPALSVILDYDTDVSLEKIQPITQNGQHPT
TRHR PAM: allosteric enhancers of human TRH receptor; enhancement, % at 2 µM; P34981; 360,000 tested, 0.66% active; TRHR cells, fluo-8 calcium fluorescence, EC20 TRH enhancement; in the data active means enhancement above about 30%
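TRHR-expressing cells loaded with fluo-8 calcium dye were read kinetically (ex 480/em 530) during compound addition, then stimulated with an EC20 of TRH (10 nM final). Enhancement of the Gq-mediated intracellular calcium response was scored.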
TRHR ag: activates the human TRH receptor; 360,000 tested, 0.18% active; activation, % at 2 µM; P34981; TRHR cells, calcium flux fluo-8, FDSS agonist mode
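Agonist-mode FDSS calcium read (Ex 480/Em 530, 1 s cycles) in 1536-well TRHR cells with fluo-8 dye, after 10-cycle baseline and 23 nL compound addition; TRH at EC20 (10 nM final) added afterwards for the enhancer phase.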
D1 antag: antagonists of human D1 dopamine receptor. HEK293 TREx D1 cells, calcium flux, dopamine EC80; active compounds read low. 360,000 tested, 3.2% active. activity change, negative = inhibition, % at 10 µM. P21728; in the data active means activity change below about -30%
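Kinetic fluorescence of a calcium dye serves as the read-out. D1-expressing Hek293 Trex cells, induced overnight at 30 C, are exposed to compound for 180 s before an EC80 dopamine addition, then read 180 s further.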
D1 ag: human D1 receptor agonism | P21728 | HEK293 T-REx D1 cells, calcium flux, agonist mode | activation, % at 2 µM | 360,000 tested, 1% active
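Tetracycline-induced HEK293 TREx D1 cells, force-coupled to calcium signalling, were dye-loaded with a no-wash calcium kit. Compound was pin-added after a 10 s baseline. Fluorescence was read kinetically at 1 cycle/s for 180 s, with calcium rises flagged as agonism.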
Hits are given with their value; ! = not confirmed by another sample. Unless noted, no stated cut-off is given here; in the data, active means activation above about 30%; inactive means the rest.

COc1ccc(OC(=O)COc2ccc(Cl)cc2)cc1 was read as D1 potentiator inactive, TRHR PAM 39, TRHR ag inactive, D1 antag inactive and D1 ag inactive.
For COc1ccc(C)cc1NC(=O)c1c(C(=O)Nc2cccc(C)c2C)sc2nc(C)cc(=O)n12 the results were D1 potentiator inactive, TRHR PAM inactive, TRHR ag inactive, D1 antag inactive and D1 ag inactive.
O=C(NC1CCCN(Cc2ccc(Cl)cc2)C1)C1CCC1 (stereo not given) was read as D1 potentiator inactive, TRHR PAM 31.0, TRHR ag inactive, D1 antag inactive and D1 ag inactive.
For CC(=O)Nc1ccc(N2CCc3c(C)c(C#N)c4nc5ccccc5n4c32)cc1 the results were D1 potentiator inactive, TRHR PAM inactive, TRHR ag inactive, D1 antag inactive and D1 ag 47.1.
For Cc1ccc2nc(-c3ccc(-c4ccccn4)s3)cn2c1 the results were D1 potentiator inactive, TRHR PAM inactive, TRHR ag inactive, D1 antag inactive and D1 ag inactive.
Screening C=C1CCC[C@]2(C)C[C@H]3OC(=O)C(CNC(C)CCCC(C)C)[C@H]3CC12 (stereo not given in full) returned D1 potentiator inactive, TRHR PAM inactive, TRHR ag inactive, D1 antag inactive and D1 ag inactive.
`CCN(CC)C(=O)COc1ccc(N(C)S(=O)(=O)c2ccc(NC(C)=O)cc2)cc1` gave D1 potentiator inactive, TRHR PAM inactive, TRHR ag inactive, D1 antag -38 and D1 ag inactive.
Screening O=C(CSCc1c(F)cccc1F)Nc1ccccc1 returned D1 potentiator inactive, TRHR PAM inactive, TRHR ag inactive, D1 antag -74 and D1 ag inactive.
`COc1ccccc1CNC(=O)CCCCn1c(=O)c2ccccc2n(Cc2c(C)cc(C)cc2C)c1=O` gave D1 potentiator inactive, TRHR PAM inactive, TRHR ag inactive, D1 antag inactive and D1 ag inactive.
`COc1ccccc1NS(=O)(=O)c1ccc(C(=O)NCC(c2ccccc2OC)N(C)C)cc1` (stereo not given) gave D1 potentiator inactive, TRHR PAM inactive, TRHR ag inactive, D1 antag inactive and D1 ag inactive.
Screening CNC(=S)N(CCc1c(C)[nH]c2ccc(F)cc12)Cc1ccco1 returned D1 potentiator inactive, TRHR PAM inactive, TRHR ag inactive, D1 antag inactive and D1 ag inactive.
`COc1ccc(Cl)cc1N/C(N)=N/c1nc(C)cc(C)n1` gave D1 potentiator inactive, TRHR PAM inactive, TRHR ag inactive, D1 antag -69.5 and D1 ag inactive.
For CN1CCN(CCCNC(=O)Cn2ncc3c4ccccc4n(C)c3c2=O)CC1 the results were D1 potentiator inactive, TRHR PAM inactive, TRHR ag inactive, D1 antag inactive and D1 ag inactive.
For O=C(Cn1nnc2ccccc2c1=O)NC1CCCCC1 the results were D1 potentiator inactive, TRHR PAM inactive, TRHR ag inactive, D1 antag -43 and D1 ag inactive.
For Cc1ccccc1NC(=O)Cn1c(CCC(=O)O)ccc1-c1cccs1 the results were D1 potentiator inactive, TRHR PAM inactive, TRHR ag inactive, D1 antag -42 and D1 ag inactive.
CC1CN(C(=O)C(C)N2CCN(c3ccccc3Cl)CC2)CC(C)O1 (stereo not given) was read as D1 potentiator inactive, TRHR PAM inactive, TRHR ag inactive, D1 antag -36.8 and D1 ag inactive.
For O=C(COc1ccccc1)Nc1ccc(NC(=O)c2ccco2)cc1 the results were D1 potentiator inactive, TRHR PAM inactive, TRHR ag inactive, D1 antag -73.3 and D1 ag inactive.
Screening O=C(N/N=C/c1ccc(-c2ccc([N+](=O)[O-])cc2)o1)c1cccnc1 returned D1 potentiator inactive, TRHR PAM inactive, TRHR ag inactive, D1 antag -42 and D1 ag inactive.
Cn1c(=O)cc2c3c(c(N4CCCCC4)ccc31)C(=O)c1ccccc1-2 was read as D1 potentiator inactive, TRHR PAM inactive, TRHR ag inactive, D1 antag inactive and D1 ag inactive.
For CCOc1ccc(-c2nnc(SCC(=O)NCc3ccc(C)cc3)nc2-c2ccc(OCC)cc2)cc1 the results were D1 potentiator inactive, TRHR PAM inactive, TRHR ag inactive, D1 antag inactive and D1 ag inactive.
COc1ccccc1NC(=O)COC(=O)Cc1c[nH]c2ccccc12 was read as D1 potentiator inactive, TRHR PAM inactive, TRHR ag inactive, D1 antag inactive and D1 ag inactive.
Screening COc1ccc(Cn2c(=O)c3oc4ccccc4c3n(Cc3cccc(C)c3)c2=O)cc1 returned D1 potentiator inactive, TRHR PAM inactive, TRHR ag inactive, D1 antag inactive and D1 ag inactive.
For Cc1nn2cnc3sc4c(c3c2nc1=O)CCCC4 the results were D1 potentiator inactive, TRHR PAM inactive, TRHR ag inactive, D1 antag -86 and D1 ag inactive.
COc1ccc(CNC(=O)C[C@H]2C(=O)N(C3CCCCC3)C[C@@H]2Cc2ccccc2)cc1 was read as D1 potentiator inactive, TRHR PAM inactive, TRHR ag inactive, D1 antag inactive and D1 ag inactive.
For OC(CNCCc1ccc(Cl)cc1)COc1ccc2ccccc2c1 (stereo not given) the results were D1 potentiator inactive, TRHR PAM inactive, TRHR ag inactive, D1 antag inactive and D1 ag 33.
`CCOC(=O)C1CCCN(S(=O)(=O)CCNC(=O)c2cccc(OC)c2)C1` (stereo not given) gave D1 potentiator inactive, TRHR PAM inactive, TRHR ag inactive, D1 antag inactive and D1 ag inactive.
For Oc1ccccc1C1C=C(c2ccc3c(c2)OCO3)NC(c2cccc(F)c2)N1 (stereo not given) the results were D1 potentiator inactive, TRHR PAM inactive, TRHR ag inactive, D1 antag inactive and D1 ag inactive.
For CCN(CC)c1ccc(/C=C/C(=O)C2C(=O)C=C(C)OC2=O)cc1 (stereo not given) the results were D1 potentiator inactive, TRHR PAM 40, TRHR ag 222, D1 antag -79 and D1 ag 246.
`COc1ccc(-c2csc(N(CCCN(C)C)C(=O)c3ccccc3C)n2)cc1` gave D1 potentiator inactive, TRHR PAM inactive, TRHR ag inactive, D1 antag -54 and D1 ag 33.
Screening CCc1ccc(-n2c(=O)c3cccnc3n2CC(=O)NCc2ccccc2)cc1 returned D1 potentiator inactive, TRHR PAM inactive, TRHR ag inactive, D1 antag inactive and D1 ag inactive.
Screening CN(C(=O)CSc1nc2ccccc2n1CC(=O)N(C)C1CCCCC1)c1ccc(F)cc1 returned D1 potentiator inactive, TRHR PAM inactive, TRHR ag inactive, D1 antag inactive and D1 ag inactive.
`O=C(c1cc2ccccc2oc1=O)N1CCCC1` gave D1 potentiator inactive, TRHR PAM inactive, TRHR ag inactive, D1 antag inactive and D1 ag inactive.
Screening COc1cccc(-c2ccc(SCC(=O)NC3CCCCC3)nn2)c1 returned D1 potentiator inactive, TRHR PAM inactive, TRHR ag inactive, D1 antag inactive and D1 ag inactive.
